Inconclusive results are not listed. Activity calls are given as the source filed them. The call rests on the fitted dose curve; in most records, active means well fitted cell-killing curve with a large enough effect; inconclusive means small, poorly fitted or top-dose-only effect, or effect the other way; inactive means flat fitted curve, though single readings scatter.
Legend:
Assay in all cases: Primary qHTS to identify gynecologic anti-cancer compounds using libraries of approved drugs and bioactive compounds (AID 1345084); further: nearly all actives have a fitted effect of over 55% in size
C33A = details: Gynecologic cancer cell panel viability, ATPlite luminescence, 48 h; series mostly up to 57.5 µM
Method in brief: (§1)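 Cell viability after 48 h drug treatment, ATPlite luminescence readout; five doses.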

CASKI = details: Gynecologic cancer cell panel viability, ATPlite luminescence, 48 h; series mostly up to 57.5 µM
Method in brief: as §1

Es-2 = details: Gynecologic cancer cell panel viability, ATPlite luminescence, 48 h; series mostly up to 57.5 µM
Method in brief: as §1

HeLa = details: Gynecologic cancer cell panel viability, ATPlite luminescence, 48 h; series mostly up to 57.5 µM
Method in brief: as §1

Hek293T = details: Gynecologic cancer cell panel viability, ATPlite luminescence, 48 h, control line for the selectivity index; series mostly up to 57.5 µM
Method in brief: as §1

JEG-3 = details: Gynecologic cancer cell panel viability, ATPlite luminescence, 48 h; series mostly up to 57.5 µM
Method in brief: as §1

OV90 = details: Gynecologic cancer cell panel viability, ATPlite luminescence, 48 h; series mostly up to 57.5 µM
Method in brief: as §1

PA-1 = details: Gynecologic cancer cell panel viability, ATPlite luminescence, 48 h; series mostly up to 57.5 µM
Method in brief: as §1

SKOV3 = details: Gynecologic cancer cell panel viability, ATPlite luminescence, 48 h; series mostly up to 57.5 µM
Method in brief: as §1

Tov-21-G = details: Gynecologic cancer cell panel viability, ATPlite luminescence, 48 h; series mostly up to 57.5 µM
Method in brief: as §1

Tov112D = details: Gynecologic cancer cell panel viability, ATPlite luminescence, 48 h; series mostly up to 57.5 µM
Method in brief: as §1
On the % scale 0 is the no-effect control and ±100 the full control effect.

COc1ccc(C(=O)n2c(C)c(Cc3cccc(O[C@@H](C)C(=O)O)c3)c3cc(OC(F)(F)F)ccc32)cc1
inactive: Potency (C33A) | Potency (CASKI) | Potency (Es-2) | Potency (HeLa) | Potency (Hek293T) | Potency (JEG-3) | Potency (OV90) | Potency (PA-1) | Potency (SKOV3) | Potency (Tov-21-G) | Potency (Tov112D)

COC(=O)C1=CO[C@@H](O[C@@H]2O[C@H](CO)[C@@H](O)[C@H](O)[C@H]2O)C2C1C(=O)C[C@H]2C (some centres undefined)
inactive: Potency (C33A) | Potency (CASKI) | Potency (Es-2) | Potency (HeLa) | Potency (Hek293T) | Potency (JEG-3) | Potency (OV90) | Potency (PA-1) | Potency (SKOV3) | Potency (Tov-21-G) | Potency (Tov112D)

COc1ccc(C(=O)C2CCN(CC(=O)N(Cc3nc4c(c(=O)[nH]3)COCC4)CC3CC3)CC2)cc1
inactive: Potency (C33A) | Potency (CASKI) | Potency (Es-2) | Potency (HeLa) | Potency (Hek293T) | Potency (JEG-3) | Potency (OV90) | Potency (PA-1) | Potency (SKOV3) | Potency (Tov-21-G) | Potency (Tov112D)

O=C(O[C@H]1[C@@H]2C=CO[C@@H](O[C@@H]3O[C@H](CO)[C@@H](O)[C@H](O)[C@H]3O)[C@@H]2[C@@]2(CO)O[C@@H]12)c1ccccc1
inactive: Potency (C33A) | Potency (CASKI) | Potency (Es-2) | Potency (HeLa) | Potency (Hek293T) | Potency (JEG-3) | Potency (OV90) | Potency (PA-1) | Potency (SKOV3) | Potency (Tov-21-G) | Potency (Tov112D)

CC1(C)CC[C@]2(C(=O)O[C@@H]3O[C@H](CO)[C@@H](O)[C@H](O)[C@H]3O)CC[C@]3(C)C(=CCC4[C@@]5(C)CC[C@H](O[C@@H]6O[C@H](C(=O)O)[C@@H](O)[C@H](O[C@@H]7O[C@H](CO)[C@H](O)[C@H](O)[C@H]7O)[C@H]6O)C(C)(C)C5CC[C@]43C)C2C1 (some centres undefined)
inactive: activity change, negative = cytotoxicity (C33A) -1.04% [at 11.6 µM] | activity change, negative = cytotoxicity (CASKI) -0.547% [at 11.6 µM] | activity change, negative = cytotoxicity (Es-2) -0.756% [at 11.6 µM] | activity change, negative = cytotoxicity (HeLa) -6.39% [at 11.6 µM] | activity change, negative = cytotoxicity (Hek293T) 7.67% [at 11.6 µM] | activity change, negative = cytotoxicity (JEG-3) 4.29% [at 11.6 µM] | activity change, negative = cytotoxicity (OV90) 1.32% [at 11.6 µM] | activity change, negative = cytotoxicity (PA-1) -14.7% [at 11.6 µM] | activity change, negative = cytotoxicity (SKOV3) 12.6% [at 11.6 µM] | activity change, negative = cytotoxicity (Tov-21-G) -0.142% [at 11.6 µM] | activity change, negative = cytotoxicity (Tov112D) -2.13% [at 11.6 µM]

NC(=O)C(CCC(F)(F)F)N(Cc1ccc(-c2ncon2)cc1F)S(=O)(=O)c1ccc(Cl)cc1 (centres undefined)
inactive: Potency (C33A) | Potency (CASKI) | Potency (Es-2) | Potency (HeLa) | Potency (Hek293T) | Potency (JEG-3) | Potency (OV90) | Potency (PA-1) | Potency (SKOV3) | Potency (Tov-21-G) | Potency (Tov112D)

O=C(NCc1ccccn1)Nc1nnc(-c2ccco2)o1
inactive: Potency (C33A) | Potency (CASKI) | Potency (Es-2) | Potency (HeLa) | Potency (Hek293T) | Potency (JEG-3) | Potency (OV90) | Potency (PA-1) | Potency (SKOV3) | Potency (Tov-21-G) | Potency (Tov112D)

C=C1C[C@]23C[C@H]1CC[C@H]2[C@@]12CC[C@H](O)[C@@](C)(C(=O)O1)[C@H]2[C@@H]3C(=O)O
inactive: Potency (C33A) | Potency (CASKI) | Potency (Es-2) | Potency (HeLa) | Potency (Hek293T) | Potency (JEG-3) | Potency (OV90) | Potency (PA-1) | Potency (SKOV3) | Potency (Tov-21-G) | Potency (Tov112D)

Cc1cc2c(c(=O)[nH]1)OC(C(O)CC(C)C)O2 (centres undefined)
inactive: Potency (C33A) | Potency (CASKI) | Potency (Es-2) | Potency (HeLa) | Potency (Hek293T) | Potency (JEG-3) | Potency (OV90) | Potency (PA-1) | Potency (SKOV3) | Potency (Tov-21-G) | Potency (Tov112D)

COC(=O)C1=CO[C@@H](O)C2C(CO)=CCC12 (some centres undefined)
inactive: Potency (C33A) | Potency (CASKI) | Potency (Es-2) | Potency (HeLa) | Potency (Hek293T) | Potency (JEG-3) | Potency (OV90) | Potency (PA-1) | Potency (SKOV3) | Potency (Tov-21-G) | Potency (Tov112D)

COc1ccc(N2CCOCC2)c2sc(NC(=O)N3CCC(C)(O)CC3)nc12
inactive: Potency (C33A) | Potency (CASKI) | Potency (Es-2) | Potency (HeLa) | Potency (Hek293T) | Potency (JEG-3) | Potency (OV90) | Potency (PA-1) | Potency (SKOV3) | Potency (Tov-21-G) | Potency (Tov112D)

C=C[C@H]1[C@H](O[C@@H]2O[C@H](CO)[C@@H](O)[C@H](O)[C@H]2O)OC=C(C(=O)OC)[C@H]1CC(=O)O
inactive: Potency (C33A) | Potency (CASKI) | Potency (Es-2) | Potency (HeLa) | Potency (Hek293T) | Potency (JEG-3) | Potency (OV90) | Potency (PA-1) | Potency (SKOV3) | Potency (Tov-21-G) | Potency (Tov112D)

C[C@H](Oc1ccc(S(C)(=O)=O)cc1C(=O)N1CCN(c2ncc(C(F)(F)F)cc2F)CC1)C(F)(F)F
inactive: Potency (C33A) | Potency (CASKI) | Potency (Es-2) | Potency (HeLa) | Potency (Hek293T) | Potency (JEG-3) | Potency (OV90) | Potency (PA-1) | Potency (SKOV3) | Potency (Tov-21-G) | Potency (Tov112D)

CC1CCC2(OC1)OC1CC3C4CCC5C[C@@H](O[C@@H]6O[C@H](CO[C@@H]7OC[C@@H](O)[C@H](O)[C@H]7O)[C@H](O)[C@H](O)[C@H]6O)CC[C@]5(C)C4CC[C@]3(C)C1C2C (some centres undefined)
inactive: Potency (C33A) | Potency (CASKI) | Potency (Es-2) | Potency (HeLa) | Potency (Hek293T) | Potency (JEG-3) | Potency (OV90) | Potency (PA-1) | Potency (SKOV3) | Potency (Tov-21-G) | Potency (Tov112D)

— PubChem BioAssay (NCATS)
